# A selection: hits, their analogues and other compounds. The true share with any hit is near 8%.
# Marburg entry inh = Marburg virus entry inhibition; Marburg virus pseudotyped entry inhibition, cell reporter; actives 1.8% (n = 300,000); AID 540276; Potency, µM (highest dose often 37.8 µM), without a hit: at the top dose activity change, negative = inhibition, actives largely listed as inhibitors; calls by dose curve; tested in HEK293 cells; also: potency is read from the fitted curve at half-maximal effect; % is scaled to controls: 0 for no effect and ±100 for the full control effect
# SARS PLP yeast = inhibitors of SARS-CoV papain-like protease in yeast. S. cerevisiae expressing SARS-CoV PLpro, growth rescue. Potency, µM (top dose mostly 32.9 µM), inactives show at the top dose activity, positive = growth rescue, hits mostly activators. actives 0.19% (n = 330,000). AID 485353; calls by dose curve; also: potency is read from the fitted curve at half-maximal effect; 0% is about no effect; nearly all actives have a fitted effect of over 55% in size
# LASV entry inh = Lassa virus entry inhibition. Lassa virus pseudotype entry inhibition, cell reporter. Potency, µM (series often up to 37.9 µM), for inactives: at the top dose activity change, negative = inhibition, hits mostly inhibitors. actives 1.2% (n = 300,000). AID 540256; calls by dose curve; tested in HEK293 cells; also: potency is read from the fitted curve at half-maximal effect; % is scaled to controls: 0 for no effect and ±100 for the full control effect; nearly all actives have a fitted effect of over 50% in size
# FMDV antiviral = foot and mouth disease virus antiviral activity. actives 1.2% (n = 410,000). FMDV antiviral cell-based qHTS. Potency, µM (titrated, usually from 57.9 µM), inactives show at the highest dose activity change, negative = inhibition, usual class: inhibitors; calls by dose curve; tested in HEK293T cells; also: read-out not given here; potency is read from the fitted curve at half-maximal effect; % is scaled to controls: 0 for no effect and ±100 for the full control effect; nearly all actives have a fitted effect of over 45% in size
# HCV inhibitor = inhibitors of hepatitis C virus infection | Potency, µM (series often up to 41.8 µM), without a hit: top-dose activity change, negative = inhibition, most hits filed as inhibitors | actives 3.4% (n = 340,000) | Huh7.5.1 HCVcc-Cre infection, luciferase reporter, 44 h | AID 651820; active = well fitted inhibition curve with a large enough effect; inconclusive = small, poorly fitted or top-dose-only effect, or another doubt; inactive = no such curve, though single readings can be large or run the other way; also: potency is read from the fitted curve at half-maximal effect; % is scaled to controls: 0 for no effect and ±100 for the full control effect
#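 Infectious HCV cell culture screen: compound-treated cells (1,000/well, pre-plated 4 h) are infected with HCVcc-Cre at roughly 0.5 moi and grown 44 h. Infection is quantified by luciferase signal after 15 min substrate incubation at room temperature.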
# HCMV inh = human cytomegalovirus inhibition; AID 1259415; HFF cells, HCMV-luciferase reporter, 72 h; active compounds read low; activity change, negative = inhibition, % at 57.5 µM; actives 4.5% (n = 410,000); in the data active = activity change below about -60%; inconclusive = no clear call, values can overlap the other calls; inactive = above about -39%; also: % is scaled to controls: 0 for no effect and ±100 for the full control effect
#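 Luciferase read-out from HCMV-luciferase-infected HFFs (MOI 1 PFU/cell) 72 h post infection at 37C; compounds added after 16 h cell attachment; activity normalized between buffer-only basal and Salinomycin (10uM) inhibitor controls.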
# * hit, by the source's call; ? = inconclusive; · = no result shown; + = active, no number; [ ] = dose if it differs, or a comment.
SMILES,Marburg entry inh,SARS PLP yeast,LASV entry inh,FMDV antiviral,HCV inhibitor,HCMV inh
Cc1ccc(SCC(=O)OCC(=O)N(CC(C)C)c2c(N)n(Cc3ccccc3)c(=O)[nH]c2=O)c(C)c1,?,1%,?,-23%,10µM*,-11
CN1C(=O)C(n2ccc3ccccc32)c2cc(OC(F)(F)F)ccc21 (centres undefined),·,·,·,·,·,-9
CN(C)C(=O)Oc1ccc(Cl)c2cccnc12,14%[46.1 µM],2%,3%,14%,1%,-38
COc1ccc(C(=O)Nc2ccc3ccccc3c2)cc1OC,2%,1%,?,59%,?,120
COc1ccc(C(=O)Nc2cccc(-c3cn4ccsc4n3)c2)cc1OC,·,·,?,6%,·,62
CCOc1ccc(NC(=O)c2cc(S(=O)(=O)NC3CCCC3)ccc2F)cc1,·,·,-1%[46.1 µM],14%,·,-61*
Cc1cc(C(C)(C)C)cc(C)c1CCNC(=O)c1c(C)noc1C,?,0%,?,?,11µM*,?
Cc1ccc(Nc2c(-c3ccccn3)nc3ccc(Br)cn23)cc1,0%[46.1 µM],·,18%[46.1 µM],-21%,·,4
Cc1ccc(NC(=O)c2nc(S(=O)(=O)Cc3ccc(F)cc3)ncc2Cl)cc1C,?,·,?,28µM*,·,-98*
CCN(CC)S(=O)(=O)c1ccc(Cl)c(NC(=S)NC(=O)C2CCCC2)c1,·,5%,·,20µM*,4µM*,?
O=C(Cn1cnc2c(nnn2Cc2ccccc2F)c1=O)N1CCN(c2ccccc2)CC1,14%,4%,15%,·,-3%,?
COc1ccc(C(CCNCc2ccc(F)cc2)c2ccc(F)cc2)cc1 (centres undefined),15µM*,-4%,?,23%,?,?
O=C(CNCC1CCCCC1)Nc1ccccc1N1CCCCC1,-43%,1%,16%,?,11µM*,?
Cc1cc(C(=O)NCc2nnc3n2CCN(Cc2ccc(F)cc2F)CC3)c(C)o1,·,·,·,-16%,·,·
COc1cccc(NC(=O)COC(=O)c2ccccc2F)c1,2%,-3%,-3%,7%,13%,?
COc1ccc(-c2csc(N3CCC(C(N)=O)(N4CCCCC4)CC3)n2)cc1,-38%,-2%,23µM*,·,?,-81*
O=S(=O)(NC1CCCC1)c1ccc(S(=O)(=O)N2CCc3ccccc32)cc1,?,-11%,?,?,?,-99*
CC(C)c1ccc(Nc2nc(N3CCOCC3)nc(N3CCOCC3)n2)cc1,·,·,·,?,·,2
Cc1ncc2c(c1CNC(=O)c1ccc3c(c1)OCO3)CCN(C(=O)c1csc3c1CCCC3)C2,·,·,·,1%,·,·
CCN(CC)c1ccc(NC(=O)CSc2nnc3nc(C)cc(C)n23)cc1,-22%,9%,14%,-14%,10%,-107*
COc1ccccc1-n1c2nc3ccccc3nc2c2c(=O)n(-c3cc(C)cc(C)c3)cnc21,?,-28%,5%,?,?,-69*
COc1cc(OC)c(NC(=O)N2CCCn3nc(C)cc32)cc1Cl,·,·,10%[46.1 µM],-16%,·,-3
CSCC(C)N1CCC(n2nccc2NC(=O)CCCc2ccccc2)CC1 (centres undefined),·,-1%,·,-8%,6%,+
O=C(Nc1ccccc1F)c1cnc(N2CCCCC2)c2ccccc12,·,·,-28%[46.1 µM],-27%,·,6
Cc1ccc(CCNC(=O)C(C)n2nc(C)c3c(C)n(-c4ccc(C)cc4)nc3c2=O)cc1 (centres undefined),·,·,?,11µM*,·,-62*
SMILES,Marburg entry inh,SARS PLP yeast,LASV entry inh,FMDV antiviral,HCV inhibitor,HCMV inh
COc1ccc(CNC(=O)c2cccn2-c2nnc(N3CCCC3)s2)c(OC)c1,·,·,2%[46.1 µM],2%,·,0
CCN(CC)CCNc1ccnc2cc(Cl)ccc12,2.9µM*,4%,-18%,-21%,5.6µM*,0
COCCn1c(SCC(=O)c2c(-c3ccccc3)n(C)c3ccccc23)nnc1-c1ccncc1,?,1%,-5%,-9%,?,-36
CN1CCC(Oc2ccc(Sc3ccccc3)cc2)CC1,?,-3%,?,18%,?,?
Cc1nc(Sc2ccccc2)c(C#N)c(C)c1[N+](=O)[O-],-9%[46.1 µM],0%,-20%,?,?,-103*
CC(C)c1ccc2[nH]c3c(c2c1)CCC/C3=N\NC(=O)c1ccncc1,?,-3%,?,?,0.35µM*,-16
COc1ccc(NS(=O)(=O)c2ccc(OC)c(N(C)S(=O)(=O)c3ccc(Cl)cc3)c2)cc1,?,-4%,?,·,?,-90*
CC1=C(C(=O)Nc2cc(C(=O)N3CCN(c4cccc(C)c4C)CC3)ccc2C)SCCO1,·,-10%,·,-9%,11µM*,-37
O=C(OCc1ccccc1)N1CCC2CC1c1ccc(N3CCOCC3)cc12 (centres undefined),·,·,·,55%,·,17
COc1ccccc1C(=O)Nc1ncc2c(n1)CC(c1ccco1)CC2=O (centres undefined),-3%,8%,-4%,·,?,-84*
CC(C)c1nc2ccc(C(=O)NCCCN3CCN(c4ccccc4F)CC3)cc2o1,·,·,1%[46.1 µM],-35%,·,-20
CC(C)CC(=O)Nc1nc2nc(-c3ccccc3)cc(=O)n2[nH]1,18%[46.1 µM],·,-1%[46.1 µM],-8%,·,-4
Cc1cc(C(=O)N/N=C/c2ccc(C)o2)c2ccccc2n1,?,8%,?,-6%,-5%,-63*
Cc1ccc2c(c1)CCCN2C(=O)c1cccs1,8%,-19%,-16%[14.3 µM],7%,-27%,25
Cc1cccc(CNC(=O)C2CCN(c3nn4cc(-c5ccc(F)cc5)nc4s3)CC2)c1,·,·,?,39%,·,0
Cc1nc2c(-c3ccc(F)cc3)c(C)nn2c(C)c1CCC(=O)NCc1cccc(Cl)c1,1%[46.1 µM],·,-3%[46.1 µM],0%,·,2
C=C1C(=O)C23C(O)C1CCC2C12CCCC(C)(COC(C)=O)C1C(O)C3(O)OC2 (centres undefined),?,·,11µM*,3.5µM*,3.5µM*,-2
CC(=NNC(=O)c1ccncc1)c1ccc2ccccc2c1O,7.9µM*,·,5µM*,-2%,?,-77*
COc1cc(/C=N/Nc2nc(Nc3ccc(C)cc3)nc(-n3nc(C)cc3C)n2)cc(OC)c1OC,?,-4%,?,-7%,?,21
CCCCNc1ncnc2c1cnn2-c1ccc(Cl)cc1,·,-5%,·,-9%,10µM*,105
O=C(NNC(=S)Nc1ccc(Cl)cc1Cl)c1cccnc1,·,-2%,·,72%,6%,-64*
COc1cccc(-c2n[nH]c3c2CCC3)c1,-25%[46.1 µM],0%,20%[46.1 µM],14%,-7%,-4

# Compound activity (PubChem)
